FBPA Giardia inh: blocks Giardia fructose-bisphosphate aldolase activity. Potency, µM (top dose mostly 59.6 µM), for inactives: at the top dose activity, negative = inhibition, hits mostly inhibitors. purified Giardia FBPA. 290,000 tested, 0.71% active. A8B2U2. AID 2451; note: potency is the fitted concentration of half-maximal effect; % is set by controls: 0 for no effect and ±100 for the full control effect; nearly all actives have a fitted effect of over 55% in size
Target sequence (A8B2U2 whole entry, looked up): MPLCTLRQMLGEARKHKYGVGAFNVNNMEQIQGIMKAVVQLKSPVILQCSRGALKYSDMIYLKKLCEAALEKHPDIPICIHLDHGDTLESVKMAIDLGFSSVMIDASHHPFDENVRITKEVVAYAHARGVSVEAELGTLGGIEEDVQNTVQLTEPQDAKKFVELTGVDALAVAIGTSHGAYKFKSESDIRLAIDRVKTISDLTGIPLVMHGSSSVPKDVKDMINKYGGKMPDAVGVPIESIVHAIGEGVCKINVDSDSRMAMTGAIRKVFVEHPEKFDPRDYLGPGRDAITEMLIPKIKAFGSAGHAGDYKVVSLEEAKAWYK
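40 nM FBPA preincubated 10 min at RT with compound (up to 57.5 uM final), then substrate plus GAPDH/TPI/NAD/arsenate coupling and diaphorase/resazurin added. Fluorescence read after 20 min at RT, 525/598 nm.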
Pf growth 48h: P. falciparum growth inhibition at 48 hours (one generation); P. falciparum luciferase growth in erythrocytes, 48 h; Potency, µM (series often up to 28.7 µM), without a hit: at the highest dose activity change, negative = inhibition, actives largely listed as inhibitors; 310,000 tested, 5.9% active; AID 504832; note: potency is the fitted concentration of half-maximal effect; % is set by controls: 0 for no effect and ±100 for the full control effect
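Read-out is firefly luciferase luminescence from an integrated reporter in P. falciparum, so falling signal marks reduced parasite growth. Infected erythrocytes were at 2% hematocrit and 0.1% parasitemia (final) in Albumax-supplemented RPMI 1640.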
CHX counter: counter-screen hit for Shiga toxin inhibitors, cycloheximide. cell reporter, cycloheximide protein synthesis inhibition counterscreen. AID 2314. 300,000 tested, 12% active. max response, %; in the data active = max response mostly above about 13%, no sharp cut-off; inactive = mostly below about 14%; note: read at 38.3 µM for the half of the compounds with a filed dose; 0% is about no effect
NS1 inh: inhibitors of influenza NS1 protein function. 270,000 tested, 0.4% active. Potency, µM (series often up to 46.1 µM), inactives show at the highest dose activity, positive = more growth. AID 2326; calls by dose curve; note: potency is the fitted concentration of half-maximal effect; actives are rising curves; nearly all actives have a fitted effect of over 50% in size
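S. cerevisiae expressing influenza A NS1, grown in glucose, washed, then diluted 1:100 into pH 6.0 -URA galactose medium with 23 nl compound. Growth recovery read as OD600; NS1-free strain serves as control.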
Shiga inhibitor: inhibitors of Shiga toxin in Vero cells; Vero cells, Shiga toxin protein synthesis inhibition reporter; inhibition, % at 38.7 µM; 290,000 tested, 9.2% active; in the data active = inhibition mostly above about 28%, no sharp cut-off; inactive = mostly below about 43%; note: 0% is about no effect
Pf growth 96h: P. falciparum growth inhibition at 96 hours; P. falciparum luciferase reporter growth, 96 h; Potency, µM (top dose mostly 28.7 µM), inactives show top-dose activity change, negative = inhibition, most hits filed as inhibitors; 320,000 tested, 6.9% active; AID 504834; note: potency is the fitted concentration of half-maximal effect; % is set by controls: 0 for no effect and ±100 for the full control effect
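Plates of compound plus infected erythrocytes (2% hematocrit, 0.05% parasitemia final) incubate 96 hours, 37 C, 5% CO2. Detection reagent added; reduced luminescence from the parasites' luciferase reporter flags inhibition.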
* = called active by the depositor; i = inactive; ? = inconclusive; · = no result shown; [ ] = remark or other dose. A selection: hits, their analogues and other compounds. The true share with any hit is near 21%. Unless noted, calls come from the whole dose curve; as a rule, active = well fitted curve in the direction sought with a large enough effect; inconclusive = small, poorly fitted or top-dose-only effect, or another doubt; inactive = no such curve, though single readings can be large; an effect the other way counts as inactive or inconclusive.

SMILES	FBPA Giardia inh	Pf growth 48h	CHX counter	NS1 inh	Shiga inhibitor	Pf growth 96h
O=C(O)C1Cc2ccccc2CN1C(=O)c1ccco1 (stereo not given)	-3%	-9%	12*	8%	·	1%
Cc1ccc(C)c(-n2nnnc2SCC(=O)Nc2cccc(-c3nnc4n3CCCCC4)c2)c1	3%	9.3µM*	14	-34%	54	?
C=CCNc1nc(Nc2ccc([N+](=O)[O-])cc2)nc(N2CCCC2)n1	-12%	-24%	26*	·	-11	?
CCCCc1cc(C(=O)Cc2ccccn2)c(O)cc1O	-3%	?	-1	3%	3	?
CCCCN(C(=O)CNC(=O)c1ccco1)C(C(=O)NC1CCCCC1)c1cccnc1 (stereo not given)	-1%	0%	-2	12%	-17	42%
CCOC(=O)c1sc(=S)n(-c2ccc(OC)cc2)c1N	1%	?	8	4%	7	?
Cn1c(SCc2cccc([N+](=O)[O-])c2)nc2c(c1=O)SCC2	2%	?	-4	·	-4	3.7µM*
O=C(COC(=O)c1cc(Br)ccc1O)Nc1ccc2c(c1)OCO2	·	?	·	·	·	-18%
C[C@@H](C(=O)NC1CCN(Cc2ccccc2)CC1)N1C(=O)N2CCc3c([nH]c4ccccc34)[C@@]2(C)C1=O	14%	-12%	-3	3%	-9	?
O=C(Nc1ccccc1OCc1ccccc1)c1ccccc1Br	0%	?	2	-57%	14	?
COc1ccc(C(=O)NC2CC2)cc1OC1CCN(Cc2ccccc2O)CC1	·	?	-1	-5%	-9	133%
Cc1ccc(S(=O)(=O)N2CCCCC2)cc1NC(=O)c1cnccn1	·	-11%	·	·	·	-6%
Cc1cc(C)n(-c2ccc(NC(=O)C3CCN(Cc4ccc(C)o4)CC3)cc2)n1	·	13µM*	1	3%	-3	15µM*
Cc1ccc(-n2ncc3c(NCc4ccccn4)ncnc32)c(C)c1	-24%	?	10	-10%	11	?
Cc1ccc(NC(=O)CCc2nnc3ccc(N4CCC(C)CC4)nn23)nc1	·	?	7	6%	9	?
CCOC(=O)c1cccc(N)c1	·	-4%	·	·	·	-12%
O=C1NC[C@H](c2ccccc2)N1	-2%	·	·	·	·	·
Cc1nnc(NC(=O)c2sc3nc(-c4cccs4)cc(C(F)(F)F)c3c2N)s1	10%	125%	41*	8%	57*	117%
CCN(C=NC1=NN(c2cccc(C(F)(F)F)c2)CC1)CC	-1%	-2%	37*	-14%	66	-5%
COC1=C[C@@H](C)C2CC3OC(=O)C[C@H]4C(C)=C(OC)C(=O)C([C@@]2(C)C1=O)[C@@]34C (stereo not given in full)	-1%	·	·	·	·	·
CCOC(=O)CNC(=O)CSc1nc(-c2ccc(C)cc2)ns1	-2%	35%	24	·	48*	39%
CC(CCC(=O)O)C1CC[C@H]2C3CCC4CC(=O)CCC4(C)[C@H]3CC(=O)C12C (stereo not given in full)	-10%	·	-4	8%	-6	?
COc1ccc(OCCOC(=O)Nc2ccccc2)cc1	-1%	24%	-3	-57%	-7	8%
Cc1nc2sc3c(c2c(=O)o1)CCCC3	-18%	22%	-4	-9%	23	2.1µM*
COc1ccc(-c2c(C(C)=O)c(C)n(C)c2C)cc1	-12%	25%	-3	5%	6	12µM*
SMILES	FBPA Giardia inh	Pf growth 48h	CHX counter	NS1 inh	Shiga inhibitor	Pf growth 96h
Cc1ccc(S(=O)(=O)N2CCC(=O)N(C(COCc3ccc(Cl)c(Cl)c3)Cc3ccccc3)CC2)cc1 (stereo not given)	-2%	9.3µM*	-3	19%	-12	?
CC(C)Oc1ccc(S(=O)(=O)N2CCOCC2)cc1NC(=O)c1cc([N+](=O)[O-])ccc1N1CCOCC1	·	13µM*	·	·	·	12µM*
COc1ccc(C2=NOC(C(=O)NCc3ccc(F)cc3)C2)cc1OC (stereo not given)	-3%	-28%	-5	1%	-5	2.3µM*
Cc1cc(N/N=C/c2ccccc2Cl)nc(NCc2ccccc2)n1	0%	1.5µM*	28*	-25%	24	?
Cc1cc(NCCCN2CCOCC2)n2ncc(-c3ccccc3)c2n1	14%	55%	56*	-3%	78*	?
COCCN(C(=O)c1ccccc1F)c1nnc(-c2ccc(OC)cc2)s1	-1%	-23%	32*	-9%	46*	?
O=C(C1=C(O)C(=O)N(c2nc3ccc(Cl)cc3s2)C1c1ccco1)c1ccco1 (stereo not given)	·	?	·	·	·	-11%
CCn1ccnc1CN(C)Cc1cn[nH]c1-c1ccc(F)cc1F	3%	9%	-2	2%	-15	12µM*

Assay outcomes deposited in PubChem BioAssay by National Center for Advancing Translational Sciences (NCATS).
